Data as given in article PMC5540273 (PLoS ONE, 2017).

What was measured:
Conditions in all cases: concentration: 1 μM, replicates: in singlicate; n = 1
ACVR2B = tested on: ACVR2B
ACVRL1 = tested on: ACVRL1
ADCK3 = tested on: T1, ADCK3
T1 construct: gene CABC1

ADCK4 = tested on: ADCK4
AKT1 = tested on: AKT1
AKT2 = tested on: AKT2
AKT3 = tested on: AKT3
ALK = tested on: ALK
AMPK-alpha1 = tested on: T2, AMPK-alpha1
T2 construct: gene PRKAA1

AMPK-alpha2 = tested on: T3, AMPK-alpha2
T3 construct: gene PRKAA2

ANKK1 = tested on: ANKK1
ARK5 = tested on: T4, ARK5
T4 construct: gene NUAK1

ASK1 = tested on: T5, ASK1
T5 construct: gene MAP3K5

ASK2 = tested on: T6, ASK2
T6 construct: gene MAP3K6

AURKA = tested on: AURKA
AURKB = tested on: AURKB
AURKC = tested on: AURKC
AXL = tested on: AXL
BIKE = tested on: T7, BIKE
T7 construct: gene BMP2K

BLK = tested on: BLK
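Note: KINOMEscan kinase panel screen.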

SMILES | %Inh (ACVR2B) [%] | %Inh (ACVRL1) [%] | %Inh (ADCK3) [%] | %Inh (ADCK4) [%] | %Inh (AKT1) [%] | %Inh (AKT2) [%] | %Inh (AKT3) [%] | %Inh (ALK) [%] | %Inh (AMPK-alpha1) [%] | %Inh (AMPK-alpha2) [%] | %Inh (ANKK1) [%] | %Inh (ARK5) [%] | %Inh (ASK1) [%] | %Inh (ASK2) [%] | %Inh (AURKA) [%] | %Inh (AURKB) [%] | %Inh (AURKC) [%] | %Inh (AXL) [%] | %Inh (BIKE) [%] | %Inh (BLK) [%]
Cc1ccc(NC(=O)Nc2cc(C(C)(C)C)nn2-c2ccccc2)cc1 [GSK1014915] | 5 | 5 | 25 | 25 | 0 | 14 | 20 | 28 | 0 | 11 | 0 | 0 | 1 | 22 | 0 | 17 | 18 | 2 | 22 | 20
COc1cccc(-c2cc(-c3c[nH]nc3-c3ccccn3)ccn2)c1 [GW680338] | 18 | 0 | 25 | 26 | 0 | 0 | 0 | 34 | 7 | 0 | 13 | 0 | 0 | 27 | 0 | 0 | 89 | 7 | 54 | 8
Cc1cccc(-c2nc(Nc3cccc(C(N)=O)c3)c3ccccc3n2)n1 [GW876019] | 19 | 0 | 20 | 26 | 9 | 0 | 0 | 22 | 31 | 0 | 0 | 6 | 17 | 0 | 0 | 30 | 12 | 0 | 11 | 21
CS(=O)(=O)c1ccc(-c2nc3n(c2-c2ccncc2)CCC3)cc1 [SKF-105942] | 0 | 0 | 11 | 58 | 0 | 100 | 0 | 28 | 24 | 0 | 0 | 8 | 11 | 0 | 0 | 34 | 0 | 0 | 3 | 9
Cc1cccc(-c2nc(C)cc(Nc3ccncc3)n2)n1 [GSK257997] | 7 | 0 | 18 | 24 | 0 | 3 | 0 | 20 | 3 | 12 | 0 | 0 | 0 | 0 | 21 | 0 | 13 | 7 | 21 | 32
O=C(Nc1ccccc1)Nc1cccc(Oc2ccc3nccn3n2)c1 | 6 | 0 | 5 | 18 | 32 | 0 | 20 | 17 | 11 | 0 | 0 | 0 | 0 | 0 | 0 | 8 | 26 | 7 | 0 | 0
Cc1c(O)cccc1Nc1ccnc2ccc(C(F)(F)F)cc12.Cl [GW466413] | 85 | 43 | 0 | 81 | 0 | 0 | 1 | 25 | 12 | 16 | 0 | 10 | 0 | 0 | 0 | 34 | 0 | 1 | 4 | 66
